According to ChEMBL document CHEMBL4513216, “Probing the Open Global Health Chemical Diversity Library for Multistage-Active Starting Points for Next-Generation Antimalarials” (ACS Infect Dis, 2020):
Out of some 69,000 compounds screened, about 8,600 (12%) showed an effect of 50% or more. The entries come from a sample that favours strong results as a whole.

Each compound was assayed on Plasmodium berghei (assay: Screen against P. berghei liver stage (PbLuc), transformed with Luciferase, at 10uM). Conditions: tested at 10 uM.
Format: functional, HepG2

SMILES	INHIBITION
c1cc(CNCc2ccc(Cn3cncn3)cc2)c2c(c1)OCCO2	16%
COCCNC(=O)[C@H]1CN(c2ncccn2)C[C@H]2OCC[C@@H]12	55.5%
Cc1cnc(CN(Cc2ccc(Cl)s2)C2CCN(C)C2)o1 (centres undefined)	51.2%
Cc1nc(CN(C)C(=O)C2CCC(=O)N(CCN(C)C)C2)cs1 (centres undefined)	20.8%
Cc1noc(C)c1CN(C)CCC(=O)N1CCc2sccc2C1	0.932%
COc1cccc(CNc2cnn(C)c(=O)c2Cl)c1	49.6%
CCC(NC(=O)CC1CCN(C(C)C)CC1)c1cn2cccnc2n1 (centres undefined)	51.3%
Cc1noc([C@H]2CC[C@@H]3[C@@H](CCN3S(=O)(=O)C3CC3)O2)n1	-6.23%
O=C(N1CCCC1)C12CC(CN1Cc1nccs1)C2	-2.03%
c1ncn(CC2CCCCN2Cc2csc(-c3ccsc3)n2)n1 (centres undefined)	-58.7%
COc1c(CNC2CCc3cc(C)ccc32)c(C)nn1C (centres undefined)	21.5%
CCOc1cc(F)ccc1NC1CCN(CC(F)(F)F)C1=O (centres undefined)	-6.51%
Cc1occc1C(=O)N1CCC2(CCC(C(=O)NCC3CC3)O2)CC1 (centres undefined)	-5.94%
CCOc1ccc(C#N)cc1NCC(=O)NC(=O)NC	2.3%
Cc1cc(CS(=O)(=O)C(C)C(=O)N(C)c2ccccc2)on1 (centres undefined)	59.4%
N#CCc1ccc(NC(=O)Cn2cc(I)cn2)cc1	36.6%
Cn1cccc1C(=O)N1CC[C@H]2[C@@H]1CCC(=O)N2c1ccccc1	43.8%
Cc1noc(C)c1C(=O)NCc1ccc(N2CCOCC2)nc1	5.03%
CCOCC1CN(Cc2cccs2)Cc2nn(C)cc21 (centres undefined)	-2.72%
CC(C)(Oc1ccc(F)cc1)C(=O)NCc1ccco1	-0.797%
c1cc(CN2CCC(c3nnc4n3CCCCC4)CC2)c2c(c1)OCO2	29.7%
CCCn1nccc1NC(=O)CN1CCCC1Cn1nc(C)nc1C (centres undefined)	-101%
CCN1CCC(NC(=O)c2ccc(F)cc2I)CC1	2.7%
CCC(CC)Cn1ncc(N2CCOCC2)cc1=O	23.8%
CCn1cc(CN2CCN(CC(O)c3ccc(C)cc3C)CC2)c(C)n1 (centres undefined)	28%
COC(=O)CC1C(=O)NCCN1c1nc2c(s1)c(C)nn2C (centres undefined)	51.1%
Cc1oc(C)c(C(=O)N2CCCN(c3nccs3)CC2)c1C	-21.7%

SMILES	INHIBITION
Cn1nc(CO)c2c1CCN(c1ncnc3c1CCNCC3)C2	26.8%
NC1(c2nc(-c3ccccc3)cc(=O)[nH]2)CCCC1	-13.7%
Cc1cc(C(=O)N2CCN[C@H](C)C2)c2ccc(F)cc2n1	12.2%
O=C1CC(NS(=O)(=O)c2cccc(F)c2)CN1 (centres undefined)	10.7%
CCCN1Cc2ccccc2NC(=O)C12CCNC2 (centres undefined)	38.3%
COc1ccc(CNCc2c(C(C)C)nn(C)c2N(C)C)cn1	19.2%
CCc1ncc(C(=O)N(C)Cc2cc(-c3ccncc3)no2)cn1	59.7%
Cc1nn(-c2ncccn2)c2c1C(c1cnn(C)c1)SCC(=O)N2 (centres undefined)	61%
CC(C)c1noc(C(C)N2CCN(Cc3cccnc3)CC2)n1 (centres undefined)	15.5%
CCc1cnc(N2C[C@@H]3C[C@H](C(=O)NC4CCC4)[C@H](C2)O3)nc1	5.63%
CNC(=O)[C@H]1C[C@@H]2CN(Cc3c(C)noc3C)C[C@@H]2N1C(C)=O	22.2%
CC(=O)N1CCN(CCNc2snc(Cl)c2C#N)CC1	-4.93%
CCOc1ccc(C(F)(F)F)cc1NC(=O)NCc1noc(C)n1	-15%
CN1CCC(c2cccc(C(=O)N(C)C)n2)CC1	16.5%
O=C(CSc1ccc(Br)cc1)NS(=O)(=O)c1ccc2c(c1)OCCO2	30.55%
COc1ccc(C[C@H]2CN(c3nnc(C)s3)CC[C@H]2OC)cc1	61.9%
COc1cccc(OC2CN(C(=O)c3cc(CC(C)C)nn3C)C2)c1	79.2%
CCc1nc(C2CCCN2CC(=O)N2CCCc3ccccc32)no1 (centres undefined)	15.3%
CC(C)c1cc(NCC(O)c2ccncc2)n2nccc2n1 (centres undefined)	0.897%
CCS(=O)(=O)N1CCN(C(=O)C(C)C)CC2(CC(=O)N(C)C2)C1 (centres undefined)	45.8%
c1ccc2c(c1)CC(Cc1cc(N3CCCC3)cnn1)CO2 (centres undefined)	13%
COCCC(=O)N1CCC2(COCc3cnc(-c4ccccc4)nc32)C1 (centres undefined)	16.5%
NC(=O)Cn1cc(NC(=O)N2CCN(c3ccccc3)CC2)cn1	-65.7%
CC(C)N(CCO)C(=O)C1CCC(=O)N(CCc2cccc(F)c2)C1 (centres undefined)	56.6%
COCCN1CCCN(C(=O)NC(C)Cn2cccn2)CC1 (centres undefined)	42.6%
C[C@]12CCCCN(C(=O)c3ccccn3)[C@H]1CCCC(=O)N2	11.1%
Cc1cnn(CC2CN(Cc3nc4ccccc4s3)CCO2)c1 (centres undefined)	74.4%
